From PubChem BioAssay
Hits are enriched below; roughly 2.7% of the tested compounds scored in any of these assays.
Peg3 prom inh – Peg3 promoter-driven luciferase inhibitors, primary screen, cell-based, HeLa, luciferase luminescence. HeLa PEG-Prom luciferase reporter, overnight. inhibition, % at 20 µM. 360,000 tested, 1.7% active. AID 588405, 2011;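 active = inhibition of at least 50% at 20 µM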
MITF TRPM1 inh – inhibitors of MITF-dependent TRPM1 promoter reporter, primary screen, cell-based, SK-MEL-5, single point, luciferase | SK-MEL-5 TRPM1 promoter luciferase, 24 h | inhibition, % at 12.5 µM | 330,000 tested, 0.83% active;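 active = mean inhibition across replicates of 60% or more, whatever share of single replicates reaches that level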
HIF-2a inh – HIF-2a reporter inhibitors, primary screen, luminescence, 786-0 RCC cells; 786-0 RCC cells HIF-2a reporter, luciferase luminescence, overnight; inhibition, % at 18.8 µM; 360,000 tested, 0.72% active; AID 624352, 2012;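 active = inhibition of the luminescence signal of 40% or more relative to plate controls, in a single-dose primary screen at 18.75 µM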
CF NFkB block – inhibitors of PAF-induced NF-kB signaling, primary screen, cell-based, GFP fluorescence, uHTS; KKLEB NF-kB-GFP reporter, GFP fluorescence overnight; inhibition, % at 5 µM; 360,000 tested, 0.86% active;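 active = at least 50% inhibition at 5 µM, scaled per plate between neutral and stimulator controls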;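 also: PAF is a Pseudomonas aeruginosa culture filtrate used as stimulus; plate controls were PAF-stimulated DMSO wells for no effect and unstimulated DMSO wells for full effect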
KKLEB cytotox – cytotoxicity in KKLEB CF airway cells, primary screen, cytotoxicity control for CF NF-kB inhibitor project, cell-based, uHTS, fluorescence assay plates | KKLEB CF airway cells viability, ATPlite luminescence, overnight; active compounds read low; cells stimulated with P. aeruginosa culture filtrate | activity change (cytotoxicity), % at 5 µM | 360,000 tested, 0.36% active;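 active = corrected activity change at or below -50% at 5 µM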
Shn3 3UTR inh – reduction of Shn3 3'UTR firefly luciferase signal, primary screen, Schnurri-3 inhibitor project, cell-based, Clone20 osteoblasts, set 2. Clone20 osteoblast Shn3 3'UTR firefly luciferase, 24 h. inhibition, % at 12.5 µM. 360,000 tested, 0.52% active. AID 588674, 2011;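 active = mean inhibition of at least 75% with every replicate also reaching 75%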;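 also: 0% = median of neutral control wells and 100% = pilot-screen positive control compound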
CF NFkB inh conf – inhibitors of PAF-induced NF-kB signaling, retest, confirmation, cell-based, GFP fluorescence, single concentration; shares compounds with CF NFkB block; KKLEB CF airway cells, overnight; inhibition, % at 5 µM; 1,300 tested, 64% active; in the data active = inhibition above about 40%;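 also: stimulus PAF is a Pseudomonas aeruginosa filtrate and not platelet activating factor; plate controls were DMSO wells with stimulus for no effect and unstimulated DMSO wells for full effect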
Starred values were filed as active, the others as inactive; . = not tested or not shown.

SMILES	Peg3 prom inh	MITF TRPM1 inh	HIF-2a inh	CF NFkB block	KKLEB cytotox	Shn3 3UTR inh	CF NFkB inh conf
COc1ccc([C@H]2C[C@H](O)[C@@H](n3cc(C4CC4)nn3)CN2C(=O)c2cccs2)cc1	-14.8	.	-5.7	-16.9	-1.0	-32.0	.
CC(C)C[C@H]1CNC(=S)N1C[C@H]1CCCN1C[C@H](Cc1ccccc1)N1C[C@H](Cc2ccc(O)cc2)N(CCc2ccccc2)C1=S	12.3	.	-13.5	65.7*	-11.3	-4.4	31.1
COc1ccc(-c2nc(N=Nc3ccc(O)cc3)n[nH]2)cc1	-67.6	-25.1	-110.8	-28.2	25.0	-5.7	.
COc1ccc(CCN=Cc2c(C)[nH]n(-c3ccc([N+](=O)[O-])cc3)c2=O)cc1OC	-0.4	12.0	15.5	-19.9	-6.6	6.5	.
CCCn1cc(CN2CCc3ccc(NC(=O)C4CCCO4)cc3C2)c(C)n1 (centres undefined)	5.4	-2.0	3.0	8.7	3.8	13.1	.
O=C1NC[C@@H](c2ccccc2)OC(=O)[C@H](Cc2ccc(F)cc2)C/C=C\C[C@H]1CC(=O)N(CCO)Cc1ccccc1	25.6	-0.9	7.9	0.3	-5.1	19.7	.
Cc1ccc(C(=O)Nc2cccc(C(F)(F)F)c2)cc1NC(=O)c1cnnc2ccccc12	16.6	25.3	1.9	53.1*	-24.7	1.0	51.6*
CC(=O)c1sc(NC(=O)CCS(=O)(=O)c2ccc(C)cc2)nc1C	10.0	10.2	12.6	56.5*	-14.9	-7.4	38.2
CC(C)c1ccc(S(=O)(=O)N2CCN(C(=O)C3CCCC3)CC2)cc1	13.1	17.3	6.3	6.0	-8.1	24.5	.
CCC(=O)OC1(C(=O)CCl)[C@@H](C)C[C@H]2[C@@H]3CCC4=CC(=O)C=C[C@]4(C)[C@@]3(F)[C@@H](O)C[C@@]21C (some centres undefined)	4.7	-5.3	25.7	75.5*	-7.1	-3.7	17.7
O=C(C=Cc1ccccc1)NCCNC(=O)C=Cc1ccccc1	-5.6	10.8	-19.7	-13.3	21.3	-14.5	.
Nc1ncnc(Sc2ccccc2)c1[N+](=O)[O-]	20.8	-6.1	6.1	51.6*	-1.6	9.3	21.6
Cc1ccc2cc(/C=C/C(=O)c3ccco3)c(Cl)nc2c1	-165.3	.	-224.2	64.3*	-31.3	-182.2	-101.0
CN(C)c1ccc(C(=O)/C=C/c2ccco2)cc1	-245.6	-44.4	-164.6	14.9	-28.5	-131.1	.
Cc1ccc(-c2n[nH]c(=S)n2/N=C/c2ccncc2)cc1	-6.0	-1.0	16.6	55.5*	-17.0	15.1	85.1*
COc1cc(C(=O)NCc2nnc(SCC(=O)NCCc3ccccc3)o2)cc(OC)c1OC	5.5	8.5	2.7	3.7	-0.4	-18.4	.
O=c1oc2ccc(Br)cc2cc1S(=O)(=O)c1ccc(F)cc1	50.5*	9.1	-20.7	58.3*	-7.2	-7.0	22.4
N#C/C(=C\c1ccc([N+](=O)[O-])cc1)c1ccccn1	-244.6	-45.6	-231.0	9.6	-12.6	-2.2	.
COc1ccc(C(=O)N/C(=C\c2cn(S(=O)(=O)N(C)C)c3ccccc23)C(=O)N2CCN(C)CC2)cc1OC	11.1	.	17.1	-35.9	-3.7	12.9	.
CC1=C(C(=O)OCc2ccc3c(c2)OCO3)C(c2ccc(O)c([N+](=O)[O-])c2)NC(=O)N1 (centres undefined)	3.0	-2.5	19.9	69.4*	-7.8	16.1	75.7*
Cc1ccc(CN2CC(C(=O)N(C)CC(=O)Nc3cccc(F)c3)CC2=O)cc1 (centres undefined)	12.1	4.7	11.2	-0.7	8.5	13.4	.
CN(C)c1ncc(S(=O)(=O)c2ccc(Cl)cc2)c(-c2ccccc2)n1	23.3	-1.6	10.6	12.7	-7.8	16.1	.
Cc1oc(-c2ccc(Cl)cc2)nc1CN1CCC(C(=O)N2CCN(Cc3ccccc3)CC2)CC1	3.5	14.2	0.8	25.6	-26.8	57.4	.
CC(O)(c1cccnc1)c1nc(-c2ccc3ccccc3c2)cs1 (centres undefined)	-211.8	.	-268.0	-52.0	5.9	15.9	.
O=C(NCC1CCCO1)c1cc2ccccc2[nH]1 (centres undefined)	-31.5	-10.6	-56.0	11.5	-2.4	-10.7	.
SMILES	Peg3 prom inh	MITF TRPM1 inh	HIF-2a inh	CF NFkB block	KKLEB cytotox	Shn3 3UTR inh	CF NFkB inh conf
COc1ccc(S(=O)(=O)N(C)C[C@H]2Oc3cc(Br)ccc3S(=O)(=O)N([C@H](C)CO)C[C@H]2C)cc1	20.1	.	13.4	27.0	-14.8	-5.5	.
C/C(=N/Nc1ccccc1[N+](=O)[O-])c1ccc([N+](=O)[O-])cc1	1.1	-0.5	14.2	50.6*	-38.0	-59.7	23.7
Cc1c(Cl)cccc1N=C1SCCN1C(=O)CN1C(=O)NC2(CCCC2)C1=O	15.2	-4.7	-5.4	52.9*	-30.6	-20.3	40.0*
O=C(Nc1ccc(OCC(=O)N2CCOCC2)cc1)c1cncc(Br)c1	-3.6	-5.8	3.0	57.2*	-16.0	-7.0	48.1*
COc1cc(-c2nnc(NC(=O)CCS(=O)(=O)c3ccccc3)o2)cc(OC)c1OC	-55.6	13.3	-10.4	2.7	2.6	-7.6	.
Cc1cccc(C)c1NC(=O)C(C)NCc1cccs1 (centres undefined)	8.1	.	6.1	-27.8	13.8	-13.8	.
O=C(COC(=O)c1cccc(C(F)(F)F)c1)NC(=O)NC1CCCC1	9.5	3.0	-10.1	17.0	2.1	24.2	.
CCn1c(Oc2ccccc2F)nc2c1c(=O)n(C)c(=O)n2C	-2.4	-17.8	20.5	56.1*	-3.9	-5.5	83.1*
Fc1ccc(CSc2ncnc3scc(-c4ccccc4)c23)cc1	20.0	-14.1	26.5	42.7	-8.6	-3.0	.
O=C1C(C=Nc2ccc(F)cc2)=C(O)c2ccccc21	-5.5	-12.3	-215.1	-14.8	-9.1	-40.3	.
CCc1ccc(-c2n[nH]nc2C2=CC(=O)C[C@H](c3ccc(F)cc3)C2)cc1	36.0	.	4.8	61.1*	1.3	12.2	39.7
CCC(CO)Oc1cc(NCc2ccccc2C(F)(F)F)c2ncn(C(C)C)c2c1 (centres undefined)	39.4	5.0	22.3	61.3*	-17.3	27.0	11.1
C=C1CC[C@@]23CC[C@]4(C)[C@@](OC2=O)([C@@H]3C1)[C@H]1O[C@H]1C1[C@@]2(C)CC[C@H](O)C(C)(C)C2CC[C@]14C (some centres undefined)	-5.9	.	-7.5	-15.0	-10.2	-2.2	.
C=C1CCC[C@]2(C)C[C@H]3OC(=O)C(CN(Cc4ccc(OC)c(OC)c4)CC(C)O)[C@H]3CC12 (some centres undefined)	-34.7	35.2	5.4	56.2*	-6.2	2.2	47.4*
